The first assay deals with THRa homodimer (NR concentration 90 nM). Briefly: PBM binding z-score (relative to random genomic background probes); higher = stronger binding; sequences stand for … in GC…GCGATTGACAGCGTAGAATGAAGG
The gist of the method: (§1)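 Custom Agilent 4×180K protein-binding microarrays carried double-stranded probes. Their 34-nt variable regions held direct-repeat seeds, single-nucleotide variants, half-site ablations and random human genomic background sequences. Arrays were incubated 1 h with ligand-free nuclear receptor dimers in PBS pH 7.4, 2% milk, 0.02% Triton X-100, 1 mM DTT, 0.2 mg/mL BSA and 0.4 mg/ml salmon testes DNA. Antibodies against each partner (one per run) detected binding, and scanned fluorescence was regression-normalized. Binding z-scores use random background probes as reference.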
CCTCCTAGGTCATGGTCAGCTAATCTACAGTATG displayed a PBM binding z-score of 1.92.
In the case of CCAGACAGGTGAAAGGTAACACAGTCTGGTACGC, the PBM binding z-score is -0.219.
As to AGAACGAGGGCAATGAGTTGATAGCGCGGGTGGC, the PBM binding z-score was -0.205.
Same read-out and setting: the value for ATATGTAGGTTATCGGGTCAATCAGTTTGCGCAT was 2.53.
As for ACAGACAGATGAGTGAAGGTAACTCAGCTGGACG, the PBM binding z-score is -0.331.
GCAGACAGGTGAAAAGCAGGTAACTCAGGGTGGC: the PBM binding z-score is -0.428.
Same read-out and setting: the value for TCGAGTAGGTTACCAAGGGGGCATTCAGCTTTCT was 0.891.
As for GCGACTGGGGCAAAGCAGGTTACCAAAAGGTTGG, the PBM binding z-score is -0.199.
ATATGTAGGTTACATCCAGGTCATTCAGGCTATG: the PBM binding z-score worked out at 3.46.
Still for that read-out and setting: with CCTACTGGGCCAAATGTCATTGATTCCAATGCTC the figure was -0.347.
Consider ACTGTTAGTTGACTTAGGGCAACCGATACGACGC, for which the PBM binding z-score worked out at 0.731.
With ATCTAAAGGTCGAGGTGAGTATAGAGAAAGGGAA, the PBM binding z-score came out at 1.31.
Still for that read-out and setting: with CCTAGTTGGTCAAGGGCACACACGCTATAGGTAC the figure was 0.605; with TCTTGTAGATCAACAGGAGGCTAAGAAAGATCGA, -1.25; with TCATATAGGTAAACAGGTGAAAATCCGTAAGTTA, 0.391.
Same read-out and setting: the value for CGTCCAAGGTCTATGCTAGGTCAGTGAAAGCATT was 0.687.
For CGTCCAAGGTCAAGGTCAGTGGAAGAGACTCGAA, the PBM binding z-score amounted to 3.67.
As for AGAATGAGGTTATTAAGTTCAGGGAATTGCGGTC, the PBM binding z-score was 1.36.
Regarding CCTTACGGGTCACTCCAGGTAATAGCATCGGAGT, the PBM binding z-score was determined as 0.347.
For ATCGAAAGGACGACGAGGTGAGTATACACCGTTT, the PBM binding z-score amounted to 0.601.
Sequence CGTCCAAGGTCATAGGAGGTCAGTGAAGACAGAT showed a PBM binding z-score of 3.01.
On the same count and under the same terms, the value for GATACAGGGTCAAGGCCAGAGAACGCGTATTGAT was 1.3.
Same read-out and setting: with TCTATTAGTTGAAAGGCAACCGACGAGTCCGTTT the figure was 0.0862.
On the same count and under the same terms, the value for CCGACTGGGGCAAAGGTTACCATCCTCAGTACGA was -0.0864; that for TCTTGTAGATCAAGCAGGATAAGAAAGCCTGAGT was -0.704; that for AGACCGAGGGCACGCTGAGTTGATAGCAGAGTAG was -0.237.
As to TCTAGTTGGTCACCGAGGTCACACACGACGGGTA, the PBM binding z-score was determined as 4.2.
Same read-out and setting: the value for CGTGCAAGGTCAGCAGGTCAGTGAAAGCGACGTG was 2.04; that for CCTCGCAGGACAACAGGAGGTCAGAGCTGCCAGA was 0.912.
As to ATCTCTAGATAAAAGTTCAGTGAATCCCGAGGAT, the PBM binding z-score is -0.209.
CCTAGCAGGCCAGGGTCAATCAAGCATTTCGCTT gave a PBM binding z-score of 0.553.
The same measure, in the same setting: the value for TCTTGTACATCAAAGGTTAAGAAAGCCGAAGCCT was -0.039; that for ACTATTAGTTGAGACGAGGGCAACCGTTAGGTTG was 0.14; that for AGAATGAGGTTATTAAGATCAGGCAATTGCGGTC was 0.632.
GCATATAGATAATACAAGGTGAAAGTCCGATTGT had a PBM binding z-score of 0.964.
Still for that read-out and setting: with GCTTGTAGATCAAGGTTAGGAAAGACTAAGCTAA the figure was -0.327.
Still for that read-out and setting: with AGAATGATGTTATTAAGATCAGGGAATTGCGGTC the figure was -0.511.
Turning to CCGACTGGGGCAAAGGTTACCATTCTCAGTACGA, the PBM binding z-score was -0.246.
On the same count and under the same terms, with ATATGTAGGTTATCGGGTCATTTAGTTTGCGCAT the figure was 2.86; with TCATATAGGTAAATGCTAGGTTAAAGTCCGATCT, 0.664.

Another assay deals with VDR homodimer (NR concentration 270 nM). Described as above. The gist of the method: as §1
As for CCTCCTAGGTCATGGTCAGCTAATCTACAGTATG, the PBM binding z-score stood at 0.641.
Still for that read-out and setting: the value for CCAGACAGGTGAAAGGTAACACAGTCTGGTACGC was -0.147; that for AGAACGAGGGCAATGAGTTGATAGCGCGGGTGGC was 3.3; that for ATATGTAGGTTATCGGGTCAATCAGTTTGCGCAT was 2.85.
Same read-out and setting: the value for ACAGACAGATGAGTGAAGGTAACTCAGCTGGACG was -0.0316; that for GCAGACAGGTGAAAAGCAGGTAACTCAGGGTGGC was -0.329.
Same read-out and setting: the value for TCGAGTAGGTTACCAAGGGGGCATTCAGCTTTCT was 2.16; that for GCGACTGGGGCAAAGCAGGTTACCAAAAGGTTGG was -0.329.
As for ATATGTAGGTTACATCCAGGTCATTCAGGCTATG, the PBM binding z-score turned out to be 2.88.
For CCTACTGGGCCAAATGTCATTGATTCCAATGCTC, the PBM binding z-score is -0.651.
The sequence ACTGTTAGTTGACTTAGGGCAACCGATACGACGC yielded a PBM binding z-score of 0.453.
As for ATCTAAAGGTCGAGGTGAGTATAGAGAAAGGGAA, the PBM binding z-score came out at 0.632.
The same measure, in the same setting: the value for CCTAGTTGGTCAAGGGCACACACGCTATAGGTAC was 1.09; that for TCTTGTAGATCAACAGGAGGCTAAGAAAGATCGA was -0.893; that for TCATATAGGTAAACAGGTGAAAATCCGTAAGTTA was 0.265.
Turning to CGTCCAAGGTCTATGCTAGGTCAGTGAAAGCATT, the PBM binding z-score amounted to 0.404.
For the sequence CGTCCAAGGTCAAGGTCAGTGGAAGAGACTCGAA, the PBM binding z-score is 3.15.
Sequence AGAATGAGGTTATTAAGTTCAGGGAATTGCGGTC had a PBM binding z-score of 6.33.
Same read-out and setting: the value for CCTTACGGGTCACTCCAGGTAATAGCATCGGAGT was 1.19; that for ATCGAAAGGACGACGAGGTGAGTATACACCGTTT was 0.0497; that for CGTCCAAGGTCATAGGAGGTCAGTGAAGACAGAT was 4.13.
Sequence GATACAGGGTCAAGGCCAGAGAACGCGTATTGAT had a PBM binding z-score of 1.59.
Sequence TCTATTAGTTGAAAGGCAACCGACGAGTCCGTTT returned a PBM binding z-score of 1.08.
Turning to CCGACTGGGGCAAAGGTTACCATCCTCAGTACGA, the PBM binding z-score is -0.138.
The same measure, in the same setting: with TCTTGTAGATCAAGCAGGATAAGAAAGCCTGAGT the figure was 0.105.
The same measure, in the same setting: the value for AGACCGAGGGCACGCTGAGTTGATAGCAGAGTAG was 1.75; that for TCTAGTTGGTCACCGAGGTCACACACGACGGGTA was 3.89.
Same read-out and setting: the value for CGTGCAAGGTCAGCAGGTCAGTGAAAGCGACGTG was 1.73; that for CCTCGCAGGACAACAGGAGGTCAGAGCTGCCAGA was 1.05; that for ATCTCTAGATAAAAGTTCAGTGAATCCCGAGGAT was 1.35.
For CCTAGCAGGCCAGGGTCAATCAAGCATTTCGCTT, the PBM binding z-score came to 1.07.
The same measure, in the same setting: with TCTTGTACATCAAAGGTTAAGAAAGCCGAAGCCT the figure was 0.246; with ACTATTAGTTGAGACGAGGGCAACCGTTAGGTTG, 0.969.
In the case of AGAATGAGGTTATTAAGATCAGGCAATTGCGGTC, the PBM binding z-score is 1.24.
On the same count and under the same terms, the value for GCATATAGATAATACAAGGTGAAAGTCCGATTGT was 0.0275; that for GCTTGTAGATCAAGGTTAGGAAAGACTAAGCTAA was -0.0771; that for AGAATGATGTTATTAAGATCAGGGAATTGCGGTC was -0.127.
The same measure, in the same setting: the value for CCGACTGGGGCAAAGGTTACCATTCTCAGTACGA was -0.419.
Turning to ATATGTAGGTTATCGGGTCATTTAGTTTGCGCAT, the PBM binding z-score was 2.85.
TCATATAGGTAAATGCTAGGTTAAAGTCCGATCT yielded a PBM binding z-score of 0.441.

Source of the values: the supplement of paper PMC6555819.
